The record followed here is ChEMBL document CHEMBL3988442, “University of Dundee, Small-Polar-MMV Screening Library” (2021).

For some assays here: Potency and affinity values are given separately.

Holding throughout (parameters): scale not given: direction of the effect not stated beside the values
Assay [1] addresses Protein translocase subunit SecA (Escherichia coli (strain K12)) (UniProt P10408). Kind of assay: Assay to Identify E. coli SecA ATPase Inhibitors. Type of assay: functional. To be noted: 30 µM.
Assay [2] deals with T1, Ubiquitin-activating enzyme e1, putative (Leishmania donovani (strain BPK282A1)) (UniProt E9BSI1).
T1 sequence (whole entry): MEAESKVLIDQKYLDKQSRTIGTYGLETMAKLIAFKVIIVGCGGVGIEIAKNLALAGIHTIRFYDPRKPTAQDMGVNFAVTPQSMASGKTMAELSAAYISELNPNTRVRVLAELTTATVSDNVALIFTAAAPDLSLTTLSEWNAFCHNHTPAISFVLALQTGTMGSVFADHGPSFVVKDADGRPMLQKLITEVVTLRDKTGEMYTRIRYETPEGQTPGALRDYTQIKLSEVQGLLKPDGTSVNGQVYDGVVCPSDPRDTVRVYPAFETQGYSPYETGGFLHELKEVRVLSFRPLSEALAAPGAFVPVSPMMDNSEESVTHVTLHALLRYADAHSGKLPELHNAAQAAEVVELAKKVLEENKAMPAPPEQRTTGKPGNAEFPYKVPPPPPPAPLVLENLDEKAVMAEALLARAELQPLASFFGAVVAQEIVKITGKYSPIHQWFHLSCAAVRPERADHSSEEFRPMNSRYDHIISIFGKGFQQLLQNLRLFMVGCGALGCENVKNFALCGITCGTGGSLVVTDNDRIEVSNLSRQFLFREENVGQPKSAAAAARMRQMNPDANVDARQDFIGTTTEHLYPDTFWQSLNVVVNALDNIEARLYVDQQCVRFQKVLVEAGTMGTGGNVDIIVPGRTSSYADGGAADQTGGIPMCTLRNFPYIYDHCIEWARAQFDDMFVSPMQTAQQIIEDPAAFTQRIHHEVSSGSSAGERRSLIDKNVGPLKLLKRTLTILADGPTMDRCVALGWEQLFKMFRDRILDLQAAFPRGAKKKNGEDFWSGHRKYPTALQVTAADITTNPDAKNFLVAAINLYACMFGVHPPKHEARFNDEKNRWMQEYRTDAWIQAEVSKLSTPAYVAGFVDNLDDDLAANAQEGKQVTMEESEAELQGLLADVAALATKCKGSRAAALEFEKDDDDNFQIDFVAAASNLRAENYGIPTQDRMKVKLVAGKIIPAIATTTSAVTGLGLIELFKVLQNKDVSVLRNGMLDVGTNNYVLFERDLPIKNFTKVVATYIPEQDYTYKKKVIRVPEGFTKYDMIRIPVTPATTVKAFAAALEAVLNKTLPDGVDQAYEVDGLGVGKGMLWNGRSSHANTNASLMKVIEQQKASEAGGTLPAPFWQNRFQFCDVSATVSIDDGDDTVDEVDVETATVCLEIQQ
The assay is described as follows: Leishmania donovani Ubiquitin Activating Enzyme (LdE1). The assay is classed as functional. To be noted: 30 µM.

Assay [3] has as its target AMP-activated protein kinase, AMPK (Homo sapiens) (UniProt P54646+O43741+P54619+Q9UGJ0+Q9Y478+Q13131+Q9UGI9). Kind of assay: AMP-dependent Kinase enzyme assay. An in vitro enzyme assay that detects ADP turnover that is directly proportional to AMPK activity. This uses naive AMPK that is activated during the assay with MK-8722. Type of assay: functional. To be noted: 30 µM.

Assay [4] addresses Sialic acid-binding Ig-like lectin 9 (Homo sapiens) (UniProt Q9Y336). The assay is described as follows: Hs-Siglec9 ALPHAscreen SOP 20170721. The conditions noted are these: 10 µM. (Bead proximity is the source of the signal in Alpha formats.)
For assay [5], the system named is Trypanosoma cruzi. The assay is described as follows: Trypanosoma cruzi phosphomannomutase and mannose-1-phosphate guanylyltransferase assay. Type of assay: functional. To be noted: 10 µM.
The target in assay [6] is T2, Arginase-2, mitochondrial (Homo sapiens) (UniProt P78540).
T2 sequence (whole entry): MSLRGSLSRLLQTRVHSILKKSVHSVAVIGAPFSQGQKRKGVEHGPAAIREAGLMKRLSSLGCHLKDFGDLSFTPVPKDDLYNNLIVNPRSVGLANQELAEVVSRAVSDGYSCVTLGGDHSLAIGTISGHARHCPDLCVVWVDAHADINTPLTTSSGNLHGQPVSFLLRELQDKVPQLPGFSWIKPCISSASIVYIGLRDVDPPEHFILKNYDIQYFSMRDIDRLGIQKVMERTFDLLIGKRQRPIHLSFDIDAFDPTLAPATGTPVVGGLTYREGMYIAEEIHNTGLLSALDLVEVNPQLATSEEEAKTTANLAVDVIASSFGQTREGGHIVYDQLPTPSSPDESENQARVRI
The assay is described as follows: in vitro enzyme assay to detect the production of urea directly proportional to the activity of Arginase II. Also: in the data most compounds retested in dose-response had high values. Type of assay: functional. To be noted: 33.3 µM.

Assay [7] has as its target T3, Proteasome subunit beta (Trypanosoma cruzi) (UniProt O96673).
T3 sequence (whole entry): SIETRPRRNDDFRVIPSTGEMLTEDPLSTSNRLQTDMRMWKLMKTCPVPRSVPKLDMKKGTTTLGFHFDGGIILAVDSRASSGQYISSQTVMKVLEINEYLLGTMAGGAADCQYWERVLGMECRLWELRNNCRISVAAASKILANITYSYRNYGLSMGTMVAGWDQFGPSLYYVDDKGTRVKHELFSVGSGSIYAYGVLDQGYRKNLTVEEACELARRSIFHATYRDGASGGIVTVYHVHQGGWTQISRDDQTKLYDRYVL
The assay is described as follows: Trypanosoma cruzi proteasome chymotrypsin-like activity (TcProtChymo) assay. Also: in the data most compounds retested in dose-response had high values. Type of assay: functional. To be noted: 9.37 µM.

For assay [8], the species on record is Homo sapiens. The assay is described as follows: To identify inhibition of the IFN signalling (Jak-Stat) pathway via expression of an eGFP reporter gene under the control of an IFN-stimulated response element (ISRE) containing MxA promoter. The assay is classed as functional. The conditions noted are these: 30 µM. For orientation: In a reporter assay the amount or activity of a reporter protein is the signal.

The target in assay [9] is T4, Tyrosyl-tRNA synthetase, putative (Trypanosoma cruzi (strain CL Brener)) (UniProt Q4DSP6).
T4 sequence (whole entry): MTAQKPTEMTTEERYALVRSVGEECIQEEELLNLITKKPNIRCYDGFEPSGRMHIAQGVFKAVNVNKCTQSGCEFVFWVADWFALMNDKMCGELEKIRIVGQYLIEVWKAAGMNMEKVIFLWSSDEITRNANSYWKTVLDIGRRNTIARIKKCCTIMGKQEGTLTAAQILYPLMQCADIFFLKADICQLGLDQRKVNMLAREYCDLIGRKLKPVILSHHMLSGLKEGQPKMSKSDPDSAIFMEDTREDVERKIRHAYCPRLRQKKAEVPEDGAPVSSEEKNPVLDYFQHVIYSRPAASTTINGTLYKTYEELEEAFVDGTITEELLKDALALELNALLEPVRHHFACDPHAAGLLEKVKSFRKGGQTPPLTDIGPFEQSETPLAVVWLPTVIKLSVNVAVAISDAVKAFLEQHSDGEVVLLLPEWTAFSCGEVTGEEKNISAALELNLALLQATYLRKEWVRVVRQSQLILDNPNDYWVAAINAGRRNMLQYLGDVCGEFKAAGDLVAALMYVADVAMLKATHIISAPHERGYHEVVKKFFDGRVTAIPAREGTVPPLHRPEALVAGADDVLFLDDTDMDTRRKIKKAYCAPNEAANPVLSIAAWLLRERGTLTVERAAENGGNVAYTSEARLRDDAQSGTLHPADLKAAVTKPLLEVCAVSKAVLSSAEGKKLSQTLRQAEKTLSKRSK
Kind of assay: Trypanosoma cruzi tyrosyl tRNA synthetase (TcYRS) _High Tyrosine SOP. Also: in the data most compounds retested in dose-response had high values. The assay is classed as functional. The conditions noted are these: 30 µM.

Assay [10] deals with T4, Tyrosyl-tRNA synthetase, putative (Trypanosoma cruzi (strain CL Brener)). Kind of assay: Trypanosoma cruzi tyrosyl tRNA synthetase (TcYRS) SOP. The assay is classed as functional. To be noted: 30 µM.
Assay [11] deals with Chromo domain-containing protein 1 (Saccharomyces cerevisiae (strain ATCC 204508 / S288c) (Baker's yeast)) (UniProt P32657). The assay is described as follows: ScCHD-1 Enzyme Inhibition Assay. Also: in the data most compounds retested in dose-response had high values. Type of assay: functional. The conditions noted are these: 30 µM.
Sequence of Chromo domain-containing protein 1 (Saccharomyces cerevisiae (strain ATCC 204508 / S288c) (Baker's yeast)) (P32657 whole entry, the tested form may be a part): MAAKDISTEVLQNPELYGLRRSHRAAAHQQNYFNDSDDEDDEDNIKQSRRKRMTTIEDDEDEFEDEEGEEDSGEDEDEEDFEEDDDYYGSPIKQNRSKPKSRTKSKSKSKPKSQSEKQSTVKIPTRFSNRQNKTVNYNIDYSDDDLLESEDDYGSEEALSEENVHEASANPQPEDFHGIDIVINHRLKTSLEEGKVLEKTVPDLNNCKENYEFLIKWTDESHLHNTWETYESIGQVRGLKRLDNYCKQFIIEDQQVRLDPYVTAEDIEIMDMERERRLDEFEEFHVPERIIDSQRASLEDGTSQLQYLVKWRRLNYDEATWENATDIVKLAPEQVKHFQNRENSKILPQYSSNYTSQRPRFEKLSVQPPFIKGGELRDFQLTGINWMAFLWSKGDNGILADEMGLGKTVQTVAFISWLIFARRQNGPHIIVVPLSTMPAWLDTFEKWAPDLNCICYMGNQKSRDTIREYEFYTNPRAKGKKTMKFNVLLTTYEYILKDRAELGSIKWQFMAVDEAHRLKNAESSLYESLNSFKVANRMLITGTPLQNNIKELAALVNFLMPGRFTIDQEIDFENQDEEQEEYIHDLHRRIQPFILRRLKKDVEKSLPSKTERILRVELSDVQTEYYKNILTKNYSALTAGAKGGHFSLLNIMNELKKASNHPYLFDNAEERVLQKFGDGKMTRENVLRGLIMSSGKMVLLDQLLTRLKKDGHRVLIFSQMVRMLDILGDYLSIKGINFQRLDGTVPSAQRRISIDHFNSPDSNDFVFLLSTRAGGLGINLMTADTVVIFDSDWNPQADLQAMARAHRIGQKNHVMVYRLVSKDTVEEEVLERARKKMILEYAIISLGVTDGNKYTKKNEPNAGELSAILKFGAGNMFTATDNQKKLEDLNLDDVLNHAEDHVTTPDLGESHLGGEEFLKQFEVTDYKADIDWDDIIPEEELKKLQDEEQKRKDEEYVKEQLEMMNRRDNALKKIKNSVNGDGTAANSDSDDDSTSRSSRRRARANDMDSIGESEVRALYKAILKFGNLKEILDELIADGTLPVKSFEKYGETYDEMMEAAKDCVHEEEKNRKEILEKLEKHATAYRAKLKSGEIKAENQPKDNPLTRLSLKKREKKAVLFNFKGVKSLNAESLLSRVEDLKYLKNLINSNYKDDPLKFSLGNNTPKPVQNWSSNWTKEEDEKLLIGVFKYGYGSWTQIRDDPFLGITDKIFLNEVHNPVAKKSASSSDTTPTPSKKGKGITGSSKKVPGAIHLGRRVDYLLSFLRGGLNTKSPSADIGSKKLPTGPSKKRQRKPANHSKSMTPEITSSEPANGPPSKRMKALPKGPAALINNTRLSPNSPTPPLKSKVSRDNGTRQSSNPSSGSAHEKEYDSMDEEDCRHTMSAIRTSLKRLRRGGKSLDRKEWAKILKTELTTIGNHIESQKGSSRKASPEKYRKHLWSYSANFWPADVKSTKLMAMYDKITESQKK

Sequence of Sialic acid-binding Ig-like lectin 9 (Homo sapiens) (Q9Y336 whole entry): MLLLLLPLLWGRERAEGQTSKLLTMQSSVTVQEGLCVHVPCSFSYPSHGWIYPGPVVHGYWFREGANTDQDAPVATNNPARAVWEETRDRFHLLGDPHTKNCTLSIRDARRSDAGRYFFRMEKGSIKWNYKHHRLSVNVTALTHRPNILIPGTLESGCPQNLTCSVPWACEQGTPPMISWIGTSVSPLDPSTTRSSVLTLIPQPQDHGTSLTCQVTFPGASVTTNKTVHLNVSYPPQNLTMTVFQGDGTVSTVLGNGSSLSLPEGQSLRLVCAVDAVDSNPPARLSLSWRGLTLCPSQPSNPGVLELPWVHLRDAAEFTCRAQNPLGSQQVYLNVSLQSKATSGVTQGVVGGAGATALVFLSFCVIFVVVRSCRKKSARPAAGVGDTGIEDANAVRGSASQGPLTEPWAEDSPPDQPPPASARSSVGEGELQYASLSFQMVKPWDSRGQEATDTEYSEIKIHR
Sequence of Protein translocase subunit SecA (Escherichia coli (strain K12)) (P10408 whole entry): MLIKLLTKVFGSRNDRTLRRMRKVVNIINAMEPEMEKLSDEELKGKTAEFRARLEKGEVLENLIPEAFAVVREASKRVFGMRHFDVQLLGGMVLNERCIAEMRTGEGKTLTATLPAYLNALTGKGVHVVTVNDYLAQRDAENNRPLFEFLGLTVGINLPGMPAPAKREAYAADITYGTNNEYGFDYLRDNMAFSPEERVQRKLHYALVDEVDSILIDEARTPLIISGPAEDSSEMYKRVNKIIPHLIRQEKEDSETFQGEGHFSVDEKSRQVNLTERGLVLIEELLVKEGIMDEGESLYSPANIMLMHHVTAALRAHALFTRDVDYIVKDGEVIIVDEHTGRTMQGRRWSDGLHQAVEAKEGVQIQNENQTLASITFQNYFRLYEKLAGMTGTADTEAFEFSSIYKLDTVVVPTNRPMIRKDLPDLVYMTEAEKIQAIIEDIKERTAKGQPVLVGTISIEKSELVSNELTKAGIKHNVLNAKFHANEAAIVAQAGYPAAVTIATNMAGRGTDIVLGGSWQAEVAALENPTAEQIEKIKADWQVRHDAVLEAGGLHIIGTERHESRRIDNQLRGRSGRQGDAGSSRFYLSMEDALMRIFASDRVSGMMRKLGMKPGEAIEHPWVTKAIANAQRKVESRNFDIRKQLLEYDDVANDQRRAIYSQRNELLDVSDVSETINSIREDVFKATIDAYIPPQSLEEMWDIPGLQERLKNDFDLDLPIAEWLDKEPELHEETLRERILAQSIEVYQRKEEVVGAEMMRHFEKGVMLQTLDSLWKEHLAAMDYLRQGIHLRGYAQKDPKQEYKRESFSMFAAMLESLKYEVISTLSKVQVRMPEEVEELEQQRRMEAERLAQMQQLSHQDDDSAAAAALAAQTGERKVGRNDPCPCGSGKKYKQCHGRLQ

As for `CCN(Cc1nc2c(cnn2C)c(=O)[nH]1)c1ccc(OC)c(OC)c1`, the Percent Effect in assay [1] was -2.86%; in assay [2], 24.1%; in assay [3], 14.9%; in assay [4] it was -0.321%; in [5] it was 0.513%; in [6], -2.8%. Moreover, the Percent Effect in assay [7] is 23.3%; in assay [8], 27%; in [9], 9.38%; in assay [10], 20.2%; in assay [11] it was -22.5%.
As for `O=C(c1ccc(O)c(Cl)c1)N1CCC(c2n[nH]c(C3CC3)n2)CC1`, the Percent Effect in [1] was -6.1%; in [2], 3.8%; in [3], -0.285%; in assay [4], -6.96%; in [5] it was -5.44%; in [6] it was -1.5%. Moreover, the Percent Effect was 9.61% in assay [7]; 8.98% in assay [8]; 1.04% in [9]; 0% in assay [10]; -0.322% in assay [11].
Regarding `Cc1ccoc1C(=O)N1C[C@@H]2[C@@H](C1)OCC(=O)N2Cc1cccnc1`, the Percent Effect in assay [1] is -4.32%; in assay [2] it was -15.6%; in assay [3], -0.37%; in assay [4] it was 0.332%; in assay [5] it was -2.86%; in [6] it was 3.23%. Besides, the Percent Effect in assay [7] is 2.96%; in assay [8] it was 19.8%; in assay [9], -27.5%; in [10], -47.4%; in [11], 5.56%.
`O=C(NCCN1CCCCCC1=O)c1ccn(-c2ccc(F)cc2)n1`: the Percent Effect was 1.12% in [1]; 13.5% in [2]; -9.65% in [3]; -9.89% in [4]; -6.51% in [5]; 0% in [6]. The Percent Effect in [7] is 15.5%; in assay [8], 24.8%; in assay [9] it was 4.43%; in assay [10], 16.1%; in assay [11], -5.87%.
In the case of `O=C(NC1(c2cccc(F)c2)CCOCC1)c1cc[nH]n1`, the Percent Effect is -4.6% in assay [1]; 5.2% in [2]; 0.0633% in assay [3]; 4.75% in assay [4]; 0.885% in assay [5]; -23.4% in assay [6]. Further, the Percent Effect in assay [7] is 5.32%; in [8], 4.47%; in [9], 2.15%; in [10], 3.7%; in assay [11] it was -1.53%.
Take `Cc1ccc(NC(=O)N2CCOC(C)C2)cc1Cl` (stereo not given): the Percent Effect was -0.48% in assay [1]; 16.4% in assay [2]; -5.38% in [3]; 4.84% in [4]; 2.58% in assay [5]; -6.39% in [6]. Further, the Percent Effect was 26.6% in assay [7]; 10.5% in assay [8]; 7.29% in [9]; 21% in assay [10]; -3.19% in assay [11].
`CN1C(=O)C(c2ccccc2)CC12CCN(CCOCCO)CC2` (stereo not given): the Percent Effect was 1.44% in assay [1]; 10.7% in assay [2]; -6.48% in assay [3]; 0.314% in [4]; -9.64% in [5]; 3.12% in assay [6]. Besides, the Percent Effect is 19.2% in assay [7]; 15.2% in assay [8]; 3.83% in [9]; -8.64% in [10]; -5.07% in [11].
Consider `CN1CCOC(CN(C(=O)CC2CCCC2)c2nccs2)C1` (stereo not given), for which the Percent Effect in assay [1] was -0.692%; in assay [2], 0%; in [3], 6.23%; in assay [4], 8.01%; in assay [5], 0.464%; in [6] it was -4.25%. Besides, the Percent Effect in [7] was -2.69%; in assay [8], 7.78%; in assay [9], -3.96%; in [10], -6.1%; in assay [11] it was 2.72%.
As for `Cc1ccc(C(=O)N2CCN(CC(O)c3ccc(F)cc3)CC2)s1` (stereo not given), the Percent Effect in assay [1] was -2.93%; in assay [2] it was 7.89%; in assay [3] it was 6.49%; in assay [4], 18.1%; in [5], -0.564%; in assay [6] it was 0.766%. In addition, the Percent Effect in [7] is 4.34%; in [8] it was 13.7%; in [9], 5.39%; in [10], 9.76%; in [11], -0.68%.
`Cc1ccc(-c2nc(CNCCn3cccn3)cs2)o1`: the Percent Effect was 1.6% in assay [1]; -429% in [2]; 4.22% in [3]; -1.49% in [4]; 1.13% in assay [5]; 4.6% in [6]. For the same compound, the Percent Effect in assay [7] came out at 8.19%; in [8] it was 10.3%; in assay [9], 11.3%; in assay [10] it was 4.88%; in [11], 1.79%.
